About 6,500 targets were measured; listed, in parts, are those with a hit and a random draw of the rest. About 2% of all pairs of compound and target were hits. Values without a mark were called inactive.

Chain of UniProt Q8NF37 (Q8NF37 whole entry, looked up): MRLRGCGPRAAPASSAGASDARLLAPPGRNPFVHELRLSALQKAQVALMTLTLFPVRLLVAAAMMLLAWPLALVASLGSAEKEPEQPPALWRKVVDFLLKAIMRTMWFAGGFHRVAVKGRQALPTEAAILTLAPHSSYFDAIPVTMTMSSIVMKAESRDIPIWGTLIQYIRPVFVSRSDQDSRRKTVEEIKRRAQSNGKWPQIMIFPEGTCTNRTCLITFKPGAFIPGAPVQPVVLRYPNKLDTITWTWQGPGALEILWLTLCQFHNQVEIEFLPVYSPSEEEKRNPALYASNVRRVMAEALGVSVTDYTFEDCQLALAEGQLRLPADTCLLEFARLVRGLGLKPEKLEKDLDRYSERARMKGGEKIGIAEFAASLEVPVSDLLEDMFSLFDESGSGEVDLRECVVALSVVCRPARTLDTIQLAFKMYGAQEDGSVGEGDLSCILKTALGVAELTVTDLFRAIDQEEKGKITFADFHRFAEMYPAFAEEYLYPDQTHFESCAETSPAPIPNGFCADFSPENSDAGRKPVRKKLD
Chain of UniProt Q92922 (Q92922 whole entry, looked up): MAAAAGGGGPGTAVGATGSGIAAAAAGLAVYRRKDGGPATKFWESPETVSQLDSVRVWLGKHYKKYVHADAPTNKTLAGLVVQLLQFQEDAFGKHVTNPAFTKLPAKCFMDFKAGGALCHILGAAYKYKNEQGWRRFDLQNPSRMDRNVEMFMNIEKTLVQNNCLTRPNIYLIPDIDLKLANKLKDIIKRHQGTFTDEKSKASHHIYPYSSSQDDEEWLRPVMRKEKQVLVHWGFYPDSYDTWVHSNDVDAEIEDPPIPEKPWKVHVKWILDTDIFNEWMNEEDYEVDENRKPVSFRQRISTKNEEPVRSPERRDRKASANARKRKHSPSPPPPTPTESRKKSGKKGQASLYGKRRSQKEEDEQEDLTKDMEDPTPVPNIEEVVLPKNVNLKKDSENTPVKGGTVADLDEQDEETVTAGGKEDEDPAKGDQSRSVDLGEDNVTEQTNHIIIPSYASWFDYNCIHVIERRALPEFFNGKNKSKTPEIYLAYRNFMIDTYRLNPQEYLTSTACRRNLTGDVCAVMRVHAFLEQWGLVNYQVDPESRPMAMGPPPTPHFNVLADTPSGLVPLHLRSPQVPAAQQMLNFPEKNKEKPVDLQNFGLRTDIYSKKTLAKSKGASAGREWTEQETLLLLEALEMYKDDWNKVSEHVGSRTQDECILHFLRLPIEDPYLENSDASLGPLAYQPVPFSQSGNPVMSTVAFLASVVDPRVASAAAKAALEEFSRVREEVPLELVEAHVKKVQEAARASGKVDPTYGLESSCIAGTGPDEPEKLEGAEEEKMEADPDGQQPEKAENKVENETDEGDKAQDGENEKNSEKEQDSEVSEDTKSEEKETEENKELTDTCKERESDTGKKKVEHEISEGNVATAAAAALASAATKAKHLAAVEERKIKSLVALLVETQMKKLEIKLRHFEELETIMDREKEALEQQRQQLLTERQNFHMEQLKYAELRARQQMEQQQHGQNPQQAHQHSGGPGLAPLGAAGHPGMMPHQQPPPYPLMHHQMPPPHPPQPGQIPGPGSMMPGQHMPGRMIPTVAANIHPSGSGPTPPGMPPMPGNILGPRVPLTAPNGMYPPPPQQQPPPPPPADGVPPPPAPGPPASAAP
Chain of UniProt Q99832 (Q99832 whole entry, looked up): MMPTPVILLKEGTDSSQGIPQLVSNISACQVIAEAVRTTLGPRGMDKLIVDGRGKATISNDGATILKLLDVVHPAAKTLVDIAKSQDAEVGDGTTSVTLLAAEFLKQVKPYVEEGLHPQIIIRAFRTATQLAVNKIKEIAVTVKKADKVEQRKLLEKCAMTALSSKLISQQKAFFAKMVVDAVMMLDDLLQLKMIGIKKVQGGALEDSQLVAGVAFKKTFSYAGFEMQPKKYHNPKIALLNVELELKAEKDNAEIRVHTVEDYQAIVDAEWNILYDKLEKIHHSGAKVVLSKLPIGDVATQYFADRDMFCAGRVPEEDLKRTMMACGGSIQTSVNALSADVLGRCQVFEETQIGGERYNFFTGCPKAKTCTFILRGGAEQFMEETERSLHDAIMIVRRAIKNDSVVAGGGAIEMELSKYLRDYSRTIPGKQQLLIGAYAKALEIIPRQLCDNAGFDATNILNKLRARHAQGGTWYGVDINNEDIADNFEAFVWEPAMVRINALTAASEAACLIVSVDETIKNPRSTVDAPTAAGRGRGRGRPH
Chain of UniProt Q8WUY8 (Q8WUY8 whole entry): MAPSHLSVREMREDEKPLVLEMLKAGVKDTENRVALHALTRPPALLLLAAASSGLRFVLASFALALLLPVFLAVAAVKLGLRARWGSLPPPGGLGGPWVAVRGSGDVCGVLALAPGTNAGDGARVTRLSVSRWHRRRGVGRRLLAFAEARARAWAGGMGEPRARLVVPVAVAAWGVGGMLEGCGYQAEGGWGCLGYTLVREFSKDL
Chain of UniProt Q6PCB5 (Q6PCB5 whole entry, looked up): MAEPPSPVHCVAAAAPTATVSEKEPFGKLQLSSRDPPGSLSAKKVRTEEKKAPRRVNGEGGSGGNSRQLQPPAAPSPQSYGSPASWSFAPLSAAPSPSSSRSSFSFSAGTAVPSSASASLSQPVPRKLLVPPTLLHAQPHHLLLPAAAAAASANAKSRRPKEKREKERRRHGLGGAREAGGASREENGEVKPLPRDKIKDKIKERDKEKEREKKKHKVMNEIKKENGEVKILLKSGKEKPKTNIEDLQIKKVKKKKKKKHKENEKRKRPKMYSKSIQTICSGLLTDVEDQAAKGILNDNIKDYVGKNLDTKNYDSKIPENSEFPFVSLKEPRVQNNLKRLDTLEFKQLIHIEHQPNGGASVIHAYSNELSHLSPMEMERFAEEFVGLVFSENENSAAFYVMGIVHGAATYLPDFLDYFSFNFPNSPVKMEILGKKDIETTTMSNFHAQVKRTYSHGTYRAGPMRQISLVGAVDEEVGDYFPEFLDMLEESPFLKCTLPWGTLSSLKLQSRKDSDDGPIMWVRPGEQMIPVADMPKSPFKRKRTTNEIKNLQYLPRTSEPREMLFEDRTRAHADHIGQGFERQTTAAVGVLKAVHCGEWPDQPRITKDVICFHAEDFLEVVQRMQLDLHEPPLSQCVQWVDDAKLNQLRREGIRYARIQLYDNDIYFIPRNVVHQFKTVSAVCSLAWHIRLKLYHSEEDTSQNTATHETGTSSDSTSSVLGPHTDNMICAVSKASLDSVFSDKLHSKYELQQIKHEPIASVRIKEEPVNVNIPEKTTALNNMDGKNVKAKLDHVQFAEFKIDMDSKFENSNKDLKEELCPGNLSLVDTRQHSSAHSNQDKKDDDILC
Chain of UniProt Q96SZ5 (Q96SZ5 whole entry, looked up): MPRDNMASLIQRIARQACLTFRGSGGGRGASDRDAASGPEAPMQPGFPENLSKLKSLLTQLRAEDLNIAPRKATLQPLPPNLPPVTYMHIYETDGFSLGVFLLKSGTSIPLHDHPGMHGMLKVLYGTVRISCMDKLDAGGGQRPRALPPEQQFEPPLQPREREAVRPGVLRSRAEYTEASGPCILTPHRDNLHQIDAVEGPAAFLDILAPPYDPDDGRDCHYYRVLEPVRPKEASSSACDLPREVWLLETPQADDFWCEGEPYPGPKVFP
Chain of UniProt Q92769 (Q92769 whole entry): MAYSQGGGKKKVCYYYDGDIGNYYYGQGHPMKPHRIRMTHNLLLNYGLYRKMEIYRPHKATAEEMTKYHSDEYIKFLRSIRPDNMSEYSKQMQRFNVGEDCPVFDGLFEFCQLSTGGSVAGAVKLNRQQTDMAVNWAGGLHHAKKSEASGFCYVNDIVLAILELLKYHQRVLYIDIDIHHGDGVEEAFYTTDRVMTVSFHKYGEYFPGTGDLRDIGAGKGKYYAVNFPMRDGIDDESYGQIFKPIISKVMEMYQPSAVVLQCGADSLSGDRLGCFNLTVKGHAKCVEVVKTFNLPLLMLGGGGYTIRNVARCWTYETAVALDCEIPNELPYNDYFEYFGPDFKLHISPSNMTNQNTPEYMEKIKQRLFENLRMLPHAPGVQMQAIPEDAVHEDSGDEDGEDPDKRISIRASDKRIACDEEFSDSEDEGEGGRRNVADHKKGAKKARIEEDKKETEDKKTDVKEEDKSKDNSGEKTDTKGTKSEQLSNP
Chain of UniProt Q96F86 (Q96F86 whole entry, looked up): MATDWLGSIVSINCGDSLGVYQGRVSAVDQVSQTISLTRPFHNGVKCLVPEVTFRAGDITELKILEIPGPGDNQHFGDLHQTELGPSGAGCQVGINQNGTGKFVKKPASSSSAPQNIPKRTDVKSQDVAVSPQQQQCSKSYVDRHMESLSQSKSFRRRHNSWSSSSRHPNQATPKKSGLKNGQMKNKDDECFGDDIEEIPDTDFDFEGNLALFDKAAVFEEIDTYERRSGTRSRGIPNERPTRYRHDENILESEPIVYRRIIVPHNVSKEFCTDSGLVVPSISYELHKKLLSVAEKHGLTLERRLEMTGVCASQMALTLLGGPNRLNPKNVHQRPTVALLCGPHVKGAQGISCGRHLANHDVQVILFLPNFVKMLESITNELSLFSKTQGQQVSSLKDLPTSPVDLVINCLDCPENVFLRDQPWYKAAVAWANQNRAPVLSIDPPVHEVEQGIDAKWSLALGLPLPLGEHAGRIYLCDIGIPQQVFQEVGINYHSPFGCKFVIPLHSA

Compound in the assay: COC(=O)C#Cc1ccccc1 [methyl 3-phenylpropiolate]
Briefly: log2 ratio of iodoacetamide-alkyne labeling of the cysteine site, DMSO over compound (competition); higher = stronger covalent engagement of the cysteine by the compound, active = 1 or more. As to conditions: 500 µM; treatment time 1 h; system: HEK293T cell lysate. An outline of the steps: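 HEK293T lysate at 2 mg/mL was treated with vehicle or electrophile (500 µM) for 1 h at ambient temperature, then labelled with iodoacetamide alkyne (1 h), clicked to sCIP-TMT reagents, pooled, digested with trypsin overnight at 37 °C, enriched on streptavidin and eluted with acid. Peptides were analysed by Orbitrap Eclipse LC-MS/MS with FAIMS and quantified in FragPipe, using duplicate channels and three replicates, with cysteines quantified in only one replicate excluded. The log2 competition ratio for each cysteine is the mean control-channel reporter intensity divided by the mean compound-channel reporter intensity.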
Take DPF1 C149 (UniProt Q92782): the “log2 ratio of iodoacetamide-alkyne labeling” value (“log2 ratio” for short) was 0.289.
Turning to HSPH1 C650 (UniProt Q92598), the “log2 ratio” value was 0.025.
Then SMARCC1 C164 (UniProt Q92922), with 0.146; and NOC3L C683 (UniProt Q8WTT2), with 0.191; and EDC3 C137 (UniProt Q96F86), with 1.09 (active).
Take CCT7 C310 (UniProt Q99832): the “log2 ratio” value is 0.193.
The figure for DHX29 C1025 (UniProt Q7Z478) is 0.0649; for HDAC2 C417 (UniProt Q92769) it is 0.126; for FLAD1 C496 (UniProt Q8NFF5) it is 1.06 (active).
The figure for MTHFD1L C291 (UniProt Q6UB35) is 0.126; for TBC1D15 C686 (UniProt Q8TC07) it is 0.635; for HDHD3 C243 (UniProt Q9BSH5) it is 0.16.
Then UniProt Q8WVB3_C244, with 0.59; and ATXN7L3B C75 (UniProt Q96GX2), with 1.03 (active).
Consider UniProt Q92888_C892, for which the “log2 ratio” value was 0.0678.
The figure for SEC14L1 C258 (UniProt Q92503) is 0.208; for PNKP C516 (UniProt Q96T60) it is 0.166.
Then CWF19L1 C176 (UniProt Q69YN2), with -0.136.
Then DIS3L2 C312 (UniProt Q8IYB7), with 0.226; and WDFY1 C287 (UniProt Q8IWB7), with 0.127; and C15orf39 C367 (UniProt Q6ZRI6), with 1.32 (active).
Turning to LPCAT1 C216 (UniProt Q8NF37), the “log2 ratio” value was 0.211.
Then FBXO30 C317 (UniProt Q8TB52), with 0.564.
Take ANKRD11 C1845 (UniProt Q6UB99): the “log2 ratio” value is 1.24 (active).
For UniProt Q96GD4_C234, the “log2 ratio” value was 0.62.
Then ADO C258 (UniProt Q96SZ5), with 0.15.
The figure for NAT14 C108 (UniProt Q8WUY8) is 1.05 (active).
Then IRF2BP2 C16 (UniProt Q7Z5L9), with 0.113; and CPPED1 C54 (UniProt Q9BRF8), with 1.01 (active).
For the target CCDC50 C85 (UniProt Q8IVM0), the “log2 ratio” value is 0.455.
Take ATPAF1 C321 (UniProt Q5TC12): the “log2 ratio” value was 0.464.
Then RSBN1L C280 (UniProt Q6PCB5), with 0.649.
Turning to USP28 C142 (UniProt Q96RU2), the “log2 ratio” value is 1.47 (active).
Then INTS1 C1701 (UniProt Q8N201), with -0.0332; and HEATR6 C360 (UniProt Q6AI08), with 0.657.

The record behind these values is the supplement of paper PMC11006884.
